Over roughly 35,000 sequences, “fluorescence intensity (a.u.)” has its median near 10,000; the highest 2% begin near 52,000. The full list was thinned out, with the highest values kept by preference.
biological target: T1, OsWOX13 (Oryza sativa, UniProt Q5QMM3 1-267); test: protein-binding microarray (RPBM); PBS, 2% BSA, 51.3 ng/ul salmon testes DNA, 50 uM zinc acetate, 200 nM TF, 25 C, 1 h; high values mean tight binding; settings: protein: recombinant; tags: N-terminal polyhistidine and DsRed monomer fusion (pET32a); label: CyDye5-dUTP incorporated in the synthesized complementary strand; 3' TTTTT single-stranded linker to array surface; dsDNA, one strand shown
T1 sequence: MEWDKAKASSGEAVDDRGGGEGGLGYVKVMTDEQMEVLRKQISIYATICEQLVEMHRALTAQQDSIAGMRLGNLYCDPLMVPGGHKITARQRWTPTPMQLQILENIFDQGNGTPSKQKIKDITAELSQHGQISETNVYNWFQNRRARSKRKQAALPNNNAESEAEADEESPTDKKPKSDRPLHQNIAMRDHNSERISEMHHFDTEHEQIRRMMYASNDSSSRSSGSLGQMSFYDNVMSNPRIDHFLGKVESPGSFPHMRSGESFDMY
Procedure, shortened: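 Binding signal here means per-feature fluorescence intensity in arbitrary units. The values were read on an Axon 4000B scanner after a custom Agilent array, double-stranded by primer extension with Cy5-dUTP, was incubated with 200 nM protein at 25 °C for 1 h in PBS with 2% BSA, salmon testes DNA and 50 µM zinc acetate, then washed. The proteins were transcription factors with an N-terminal polyhistidine tag and DsRed, expressed in E. coli BL21-CodonPlus and purified on Ni–NTA.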

Point of comparison: “CATGGATAATTTGTTTTGGAGTGACACACTGACACTGATGCGGAGTCACCTAGTGCAG”, binding signal 9780 fluorescence intensity (a.u.). Against it:
- TTGGGAAACGGAGGAAGTAATTAATTAGTCTTTGTGGAAACGGAGTCACCTAGTGCAG — lower, 3790 fluorescence intensity (a.u.)
- TTAATTAACTCAGCTTCTAGTTCATATGACTCTTGCTAATCGGAGTCACCTAGTGCAG — lower, 8400 fluorescence intensity (a.u.)
- AATTAATAATTGCAATAGTTAGGTTATGAAGACTTCAGAGCGGAGTCACCTAGTGCAG — higher, 15300 fluorescence intensity (a.u.)
- TTGCTAATTAATTTATGTTAATTAGTAGCTAACCTAGCTGCGGAGTCACCTAGTGCAG — higher, 65200 fluorescence intensity (a.u.)
- ACAATCTTATAGCTAATTTATTATATATGTTAGCTTTAAGCGGAGTCACCTAGTGCAG — lower, 4320 fluorescence intensity (a.u.)
- AATTTAATTAATTATGACTTCAGCTTGGTAGGTTCAGTTGCGGAGTCACCTAGTGCAG — higher, 53000 fluorescence intensity (a.u.)
- AATATTTATGTTAATTATATATAGCTAATTATGATAATAGCGGAGTCACCTAGTGCAG — higher, 18800 fluorescence intensity (a.u.)
- AAAACAGAAAATAGCCAGTCAACCAAACAGTTGTCTTGACCGGAGTCACCTAGTGCAG — lower, 6230 fluorescence intensity (a.u.)
- TGCTAATGGCGGCCATAGATTTGTACAAGTATCAGCTGAGCGGAGTCACCTAGTGCAG — lower, 4480 fluorescence intensity (a.u.)
- ACTGATTGCTGTTGGTCATTCCCGGGCCAGTCCCCACTCCCGGAGTCACCTAGTGCAG — higher, 52400 fluorescence intensity (a.u.)
- AATTGCTGTTGATTTGCCACTACCACTCTCCCCAACAAGTCGGAGTCACCTAGTGCAG — lower, 6370 fluorescence intensity (a.u.)
- CCCACATGCCAGACTGATTGCCAGTCATGAGCAAGGGTCCCGGAGTCACCTAGTGCAG — higher, 23900 fluorescence intensity (a.u.)
- ATCATAACTCCATCAGATAATTTGTGCAGAACGGCAGAACCGGAGTCACCTAGTGCAG — lower, 5500 fluorescence intensity (a.u.)
- GTGTTGAATGCACTGATTTGTTCAGTGTCTGAGATTGATGCGGAGTCACCTAGTGCAG — higher, 13100 fluorescence intensity (a.u.)
- ACGAATCTAATGAGCCTAATTAATCCATGATTAGCCTATGCGGAGTCACCTAGTGCAG — higher, 21200 fluorescence intensity (a.u.)
- GAATCTATTGAGCCTAATTAATCCATGATTAGCCTATGTGCGGAGTCACCTAGTGCAG — lower, 7730 fluorescence intensity (a.u.)
- TTAATTATTTGAGCAAATTTAATGGGATGAGGGAATGATGCGGAGTCACCTAGTGCAG — higher, 24800 fluorescence intensity (a.u.)
- TCTTTACTTAATTAATTTGATGCATGTATGCCAGGATTTGCGGAGTCACCTAGTGCAG — higher, 35800 fluorescence intensity (a.u.)
- GTTTTAATTGTTTTACTGATTTGCAAATGAGTCTGGGATGCGGAGTCACCTAGTGCAG — higher, 63500 fluorescence intensity (a.u.)
- AGTTCAATTGCTTTGATGAGTGAGCAGAGAGATGATGCAGCGGAGTCACCTAGTGCAG — lower, 3420 fluorescence intensity (a.u.)
- CCAGCTTAATTGAGCCTGATTAGCCGAATCCATAATTGTGCGGAGTCACCTAGTGCAG — higher, 63800 fluorescence intensity (a.u.)
- ATTAATTGATGCTTTGCTTGATTACTTGAGTCAGATCCAGCGGAGTCACCTAGTGCAG — higher, 63200 fluorescence intensity (a.u.)
- ATGTTGATTGGAGTCTGATAACTTGTCACTGGATGACATGCGGAGTCACCTAGTGCAG — higher, 61700 fluorescence intensity (a.u.)
- TTGAGATGATTTACTATTAATTTAGTCTATTGTTGAGATGCGGAGTCACCTAGTGCAG — higher, 35700 fluorescence intensity (a.u.)
- CATTGTCATCCTGAGTAGATTGCCAATTATATGGGTTTGGCGGAGTCACCTAGTGCAG — lower, 6170 fluorescence intensity (a.u.)
- CGTTTTGATGGATGGCTCAGATCGGTTCCGAATCGATCAACGGAGTCACCTAGTGCAG — lower, 5120 fluorescence intensity (a.u.)
- GGTTTAATTAATTAATCGCGCCAACCCAGATGCTAATCAGCGGAGTCACCTAGTGCAG — higher, 50200 fluorescence intensity (a.u.)
- TGAAAATTTTGTCGGAAATTTATCAGTGTATCAACTGTCTCGGAGTCACCTAGTGCAG — lower, 6470 fluorescence intensity (a.u.)
- TTTCTTGATTTGGTTGGGATTGGTTGTTCTTGGGCTTATCCGGAGTCACCTAGTGCAG — higher, 24600 fluorescence intensity (a.u.)
- GTTGAGATTAATTGTTCTATACTACTTTCTCTATCTAAAACGGAGTCACCTAGTGCAG — lower, 7990 fluorescence intensity (a.u.)
- GATAATTCTTATGTTACTGACTAATATGATAGTACTGAGTCGGAGTCACCTAGTGCAG — lower, 5770 fluorescence intensity (a.u.)
- AGTTGATTGGTAAAGTGACATGCTTGAACACTGTTGGAGCCGGAGTCACCTAGTGCAG — higher, 54000 fluorescence intensity (a.u.)
- GGAACAGGTACCATAATTGTTAATAACCTAATACTGGGCCCGGAGTCACCTAGTGCAG — lower, 5270 fluorescence intensity (a.u.)
- ACACTTGGAGATTGGTAATAGATTACAGAAAGTTGAATGCCGGAGTCACCTAGTGCAG — higher, 14300 fluorescence intensity (a.u.)
- TGTTGCTGTTGATTAGCTCTCACCTAATTTGTTGTGTATGCGGAGTCACCTAGTGCAG — higher, 18100 fluorescence intensity (a.u.)
- CCTGATTAATTGTTAATTTTGCTGATGCAGCTGTTGCTTGCGGAGTCACCTAGTGCAG — higher, 65000 fluorescence intensity (a.u.)
- ATGAATCTAGTCAGATTGGCCAATTTGATTTGTTTTACTCCGGAGTCACCTAGTGCAG — lower, 9360 fluorescence intensity (a.u.)
- ATTAACCAGTATTAATAATTGAGGGACGTTGTATACTGGGCGGAGTCACCTAGTGCAG — higher, 20500 fluorescence intensity (a.u.)
- TATAATTGTTACTGTTAATTGAGGTGGGAAATACCAGGTGCGGAGTCACCTAGTGCAG — higher, 53500 fluorescence intensity (a.u.)
- TCAAAGTGATTGGTGACACTCTACACAACACACAGTTGAACGGAGTCACCTAGTGCAG — higher, 28400 fluorescence intensity (a.u.)
- ACTTACAAATTTTGTACTCAATTGAGATGTGCTTCGATTGCGGAGTCACCTAGTGCAG — lower, 5640 fluorescence intensity (a.u.)
- TGTTAATCTTGCTGATTTTGTTATTGATTTTAATGCTATGCGGAGTCACCTAGTGCAG — higher, 17300 fluorescence intensity (a.u.)
- AATTTGATTGATTTTACTCTCGAGCCAATTGAGATGTCTGCGGAGTCACCTAGTGCAG — higher, 64800 fluorescence intensity (a.u.)
